Source: PubChem BioAssay (Tox21)
Results filed as inconclusive are left out. Where a structure was tested more than once in an assay, its records may differ in their call. Active and inactive are the calls of the source. Calls follow the shape of the dose curve; as a rule, active = well fitted cell-killing curve with a large enough effect in the repeat runs; inconclusive = weak or mixed curves, or effect the other way; inactive = flat fitted curve, though single readings scatter.

Assay: qHTS assay to identify small molecule agonists of the TGF-beta/Smad signaling pathway - cell viability counter screen (AID 1346829); also: nearly all actives have a fitted effect of over 45% in size; as to activity change, negative = cytotoxicity: top concentration of the series differs between compounds
Settings: SBE-bla HEK293T viability, CellTiter-Glo luminescence, 5 h; series mostly up to 76.8 µM; activity change, negative = cytotoxicity: at the top concentration
Text: National Center for Advancing Translational Sciences [NCATS]
NIH Chemical Genomics Center [NCGC]
U.S. Environmental Protection Agency [EPA]
National Institutes of Environmental Health Sciences [NIEHS]
National Toxicology Program [NTP]
U.S. Food and Drug Administration [FDA]
Transforming growth factor beta (TGF-beta) superfamily consists of a large number of structurally related dimeric proteins that act as hormones or local mediators in regulating a wide range of biological functions. This superfamily includes TGF-betas themselves, the bone morphogenetic proteins (BMPs) and the activins. These ligands induce oligomerization of serine/threonine receptor kinases and phosphorylate the cytoplasmic signaling molecules of Smad protein family. CellSensor SBE-bla HEK 293T cell line (Life Technologies, Carlsbad, CA), responsive to TGF-beta was used to screen Tox21 10K compound library for identification of agonists/antagonists of the Smad signaling pathway. This cell line contains a beta-lactamase reporter gene under control of the Smad binding element (SBE) stably integrated into HEK 293T cells. Also cytotoxicity of the compounds was tested in parallel by measuring the cell viability using CellTiter-Glo assay system in the same wells.
Tox21 Assay Protocol Summary:
SBE-bla HEK 293T cells were dispensed at 4,000/well in 6 uL of assay medium into black wall/clear-bottom 1536-well plates using a Multidrop Combi (ThermoFisher Scientific, Waltham, MA) dispenser. After the assay plates were incubated at 37 C and 5% CO2 for an overnight, 23 nL of compounds dissolved in DMSO, positive controls or DMSO only was transferred to the assay plate by a Pintool station (Kalypsys, San Diego, CA). The assay plates were incubated at 37 C and 5% CO2 for 5 hr. One uL of LiveBLAzer B/G FRET substrate (Life Technologies) was added using a Flying Reagent Dispenser (FRD, Aurora Discovery, San Diego, CA) and the plates were incubated at room temperature for 2 hr. Fluorescence intensity (405 nm excitation, 460 nm and 530 nm emissions) was measured using an Envision plate reader (PerkinElmer, Shelton, CT). For cytotoxicity read, 4 uL of CellTiter-Glo reagent (Promega Corporation, Madison, WI) was added to each well of the assay plates using FRD. After 30min incubation at room temperature, the luminescence intensity was measured using ViewLux plate reader (PerkinElmer).
% is scaled to controls: 0 for no effect and ±100 for the full control effect; potency is read from the fitted curve at half-maximal effect.

SMILES | activity change, negative = cytotoxicity | Potency
Nc1ccc(Cl)cc1C(=O)c1ccccc1 | 10% (inactive) | –
BrCBr | 4.03% (inactive) | –
CCC(C)c1cc([N+](=O)[O-])cc([N+](=O)[O-])c1OC(=O)C=C(C)C (stereo not given) | -14.7% (inactive) | –
CC(C)(C)C(O)C(Oc1ccc(-c2ccccc2)cc1)n1cncn1 (stereo not given) | 5.7% (inactive) | –
ClCc1ccccc1CCl | -5.36% (inactive) | –
Clc1ccc(-c2ccccc2)cc1 | -12.1% (inactive) | –
CC(c1ccc(O)cc1)c1ccc(O)cc1 | – | inactive
C[C@@H]1CC[C@@]2(OC1)O[C@H]1[C@@H](O)[C@H]3[C@@H]4CC[C@H]5C[C@@H](O[C@@H]6O[C@H](CO)[C@H](O[C@@H]7O[C@H](CO)[C@@H](O)[C@H](O[C@@H]8OC[C@@H](O)[C@H](O)[C@H]8O)[C@H]7O[C@@H]7O[C@H](CO)[C@@H](O)[C@H](O[C@@H]8O[C@H](CO)[C@@H](O)[C@H](O)[C@H]8O)[C@H]7O)[C@H](O)[C@H]6O)[C@H](O)C[C@]5(C)[C@H]4CC[C@]3(C)[C@H]1[C@@H]2C | – | 20.7 µM (active)
NC(=O)CCl | 11.7% (inactive) | –
CSCCCN=C=S | 7.75% (inactive) | –
Cc1cc(C(F)(C(F)(F)F)C(F)(F)F)ccc1NC(=O)c1cccc(I)c1C(=O)NC(C)(C)CS(C)(=O)=O | -1.72% [at 35.3 µM] (inactive) | –
O=C(Cl)c1ccc(Cl)cc1 | 14.8% (inactive) | –
CN(C)C(=S)S | – | inactive
BrCC(Br)c1ccccc1 (stereo not given) | -15.8% (inactive) | –
Clc1ccc(C(c2ccccc2Cl)C(Cl)(Cl)Cl)cc1 (stereo not given) | -25.1% (inactive) | –
O=[N+]([O-])c1cc(C(F)(F)F)c(Cl)c([N+](=O)[O-])c1Cl | – | 49 µM (active)
Clc1ccc(-c2ccc(Cl)c(Cl)c2Cl)c(Cl)c1Cl | -13.9% (inactive) | –
Oc1ccc(C2(c3ccc(O)cc3)CCCCC2)cc1 | -20.2% (inactive) | –
OC(Cc1ccccc1Cl)(Cn1cncn1)C1(Cl)CC1 (stereo not given) | -3.74% (inactive) | –
CCCSP(=O)(OCC)SCCC | -1.84% (inactive) | –

SMILES | activity change, negative = cytotoxicity | Potency
COc1ccc(/C(=C/C(=O)N2CCOCC2)c2ccc(Cl)cc2)cc1OC | 3.47% (inactive) | –
N#CCc1ccc(Cl)cc1 | -13.3% (inactive) | –
CS(=O)(=O)c1ccc(C(=O)C2C(=O)CCCC2=O)c([N+](=O)[O-])c1 | 2.96% (inactive) | –
CCOCCOC(C)=O | 14.9% (inactive) | –
N#CCCO | -2.58% (inactive) | –
CCCCCCCCCCCCBr | 20.6% (inactive) | –
N#Cc1ccccc1Cl | 0.993% (inactive) | –
O=c1[nH]c2ccccc2n1C1CCN(CCCC(c2ccc(F)cc2)c2ccc(F)cc2)CC1 | – | 49 µM (active) and inactive
FC(F)(F)c1cccc(C2=CCN(CCc3ccc4ccccc4c3)CC2)c1 | -11% [at 35.3 µM] (inactive) | –
Nc1ccc([N+](=O)[O-])cc1Cl | -21.3% (inactive) | –
CN(C)C(=S)[S-].CN(C)C(=S)[S-].[Cu+2] | – | 9.46 µM (active)
CC(=O)C(Cl)(Cl)Cl | -25.5% (inactive) | –
Nc1ccccc1C(=O)OC/C=C/c1ccccc1 | -10% (inactive) | –
COP(=O)(OC)SCn1c(=O)oc2cc(Cl)cnc21 | -4.73% (inactive) | –
Clc1ccc(COC(Cn2ccnc2)c2ccc(Cl)cc2Cl)cc1 (stereo not given) | – | 40.7 µM (active)
Oc1ccc(C(=C(Cl)Cl)c2ccc(O)cc2)cc1 | -2.6% (inactive) | –
CC(C)CCCCCCCOP(=O)(Oc1ccccc1)Oc1ccccc1 | -12.8% (inactive) | –
N#Cc1ccccc1N | -0.63% (inactive) | –
Cc1ccc(CCl)cc1 | 1.22% (inactive) | –
CCC[CH2][Sn]([CH2]CCC)([CH2]CCC)[O]C(=O)c1ccccc1 | – | 2.45 µM (active)
